# “And” between values parts separate entries of the source, which are not always exact repeats. Equal values may be shown once. Inconclusive results are not listed. Where a call stands in place of a potency, no number is given. Some structures have more than one record in an assay (separate samples or runs), and their calls can disagree. The source made the active and inactive calls. Unless noted, calls come from the whole dose curve; as a rule, active = well fitted curve in the direction sought with a large enough effect in the repeat runs; inconclusive = weak or mixed curves; inactive = no such curve, though single readings can be large; an effect the other way counts as inactive or inconclusive.
# Columns and labels:
# [1] = qHTS assay for small molecule agonists of the p53 signaling pathway (AID 651631; calls by dose curve; note: nearly all actives have a fitted effect of over 15% in size; note: potency is the fitted concentration of half-maximal effect)
# Procedure, shortened: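 Agonist mode screen using a stably integrated beta-lactamase gene under p53 response elements in HCT-116 cells. Compound exposure lasts 16 h at 37 °C; fluorescence intensity is measured following 2 h FRET substrate loading.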
# [2] = qHTS assay for small molecules that induce genotoxicity in human embryonic kidney cells expressing luciferase-tagged ATAD5 (AID 651632); note: nearly all actives have a fitted effect of over 15% in size
# Procedure, shortened: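 Luminescence read-out: after 16 hr compound exposure at 37C, ATAD5-luciferase HEK293T cells received Amplite, 30 min RT, then CCD imaging. A rise in signal marks genotoxic stress.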
# [3] = qHTS assay for small molecule agonists of the p53 signaling pathway - cell viability (AID 651633; calls by dose curve; note: nearly all actives have a fitted effect of over 30% in size; note: potency is the fitted concentration of half-maximal effect)
# Procedure, shortened: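 Viability counter-read: CellTiter-Glo luminescence (30 min, room temperature) in the same p53RE-bla plates. These plates had been exposed to compounds for 16 h at 37 C.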
# [4] = qHTS assay for small molecules that induce genotoxicity in human embryonic kidney cells expressing luciferase-tagged ATAD5 - cell viability (AID 651634; calls by dose curve; note: nearly all actives have a fitted effect of over 25% in size; note: potency is the fitted concentration of half-maximal effect)
# Procedure, shortened: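 HEK293T ATAD5-luc cells, 2,000/well; compound 15.5 hr, 37C/5% CO2; CellTiter-Fluor 30 min, 37C; fluorescence read.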
# [5] = qHTS assay for small molecule disruptors of the mitochondrial membrane potential - cell viability (AID 720634; calls by dose curve;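 note: human HepG2 liver cancer cells; nearly all actives have a fitted effect of over 20% in size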)
# Procedure, shortened: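 Luminescence from CellTiter-Glo (ATP content) gave viability in HepG2 cells, read in the same wells as the MMP dye assay after 1 hr compound exposure at 37 C.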
# [6] = qHTS assay to test for compound auto fluorescence at 590 nm (red) in HepG2 cells (AID 720674); note: potency is the fitted concentration of half-maximal effect
# Procedure, shortened: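 We screened compounds on adherent HepG2 cells, incubating them for an hour at 37 C in 5% CO2 before reading emission at 590 nm under 540 nm excitation; values reflect equivalence to Rose Bengal sodium fluorescence.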
# [7] = qHTS assay to test for compound auto fluorescence at 460 nm (blue) in HEK293 cells (AID 720678)
# Procedure, shortened: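 Blue read-out at excitation 405 nm and emission 460 nm follows overnight compound exposure of HEK293 cells at 37C in 5% CO2. Activity is given as auto fluorescence equivalency to triamterene.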
# [8] = qHTS assay to test for compound auto fluorescence at 590 nm (red) in HEK293 cells (AID 720679); note: potency is the fitted concentration of half-maximal effect
# Procedure, shortened: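 Red channel, Ex/Em 540/590nm; signal expressed as equivalency to Rose Bengal sodium. HEK293, 2,000 cells/well, 10% dialyzed FBS; 23 nL compound pinned after 4-5 hr attachment; overnight 37C/5% CO2 before reading.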
# [9] = qHTS assay to test for compound auto fluorescence at 535 nm (green) in HEK293 cells (AID 720680)
# [10] = qHTS assay to test for compound auto fluorescence at 460 nm (blue) in HEK293 cell free culture (AID 720681)
# Procedure, shortened: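 Blue fluorescence (Ex 405/Em 460 nm, triamterene-equivalent) was read immediately after pin transfer of compound or DMSO into medium (DMEM, 10% FBS) without cells.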
# [11] = qHTS assay to test for compound auto fluorescence at 535 nm (green) in HEK293 cell free culture (AID 720682)
# Procedure, shortened: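 No cells present: wells hold DMEM supplemented with 10% FBS, into which compound or vehicle is pinned. Green emission is then recorded (485 nm excitation, 535 nm emission) and scaled to fluorescein.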
# [12] = qHTS assay to test for compound auto fluorescence at 590 nm (red) in HEK293 cell free culture (AID 720683); note: potency is the fitted concentration of half-maximal effect
# Procedure, shortened: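 Red-channel autofluorescence of compounds in culture medium (DMEM, 10% FBS), no cells, measured at 540/590 nm. Rose Bengal sodium is the reference fluorophore for equivalence.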
# [13] = qHTS assay to test for compound auto fluorescence at 590 nm (red) in HepG2 cell free culture (AID 720684); note: potency is the fitted concentration of half-maximal effect
# Procedure, shortened: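 Cell-free; medium MEM + 10% FBS; compound or DMSO added by pintool; read Ex 540/Em 590 nm; Rose Bengal sodium as red reference fluorophore.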
# [14] = qHTS assay to test for compound auto fluorescence at 460 nm (blue) in HepG2 cell free culture (AID 720685)
# Procedure, shortened: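 Cell-free plates of MEM plus 10% FBS received 23 nL compound or DMSO vehicle; blue-channel (405/460 nm) intensity scored against triamterene as reference fluorophore.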
# [15] = qHTS assay to test for compound auto fluorescence at 535 nm (green) in HepG2 cell free culture (AID 720686); note: potency is the fitted concentration of half-maximal effect
# [16] = molecular target: Glucocorticoid receptor (Homo sapiens) (UniProt P04150); assay: qHTS assay to identify small molecule agonists of the glucocorticoid receptor (GR) signaling pathway (AID 720691; active = well fitted activation curve with a large enough effect in the signal ratio in the repeat runs, not every such curve was filed as active; the % refers to the signal ratio); details: GR-bla HeLa, beta-lactamase reporter ratio, 18 h; activation: at 62.4 µM (top of the series) unless noted
# Chain of Glucocorticoid receptor (Homo sapiens) (P04150 whole entry, looked up): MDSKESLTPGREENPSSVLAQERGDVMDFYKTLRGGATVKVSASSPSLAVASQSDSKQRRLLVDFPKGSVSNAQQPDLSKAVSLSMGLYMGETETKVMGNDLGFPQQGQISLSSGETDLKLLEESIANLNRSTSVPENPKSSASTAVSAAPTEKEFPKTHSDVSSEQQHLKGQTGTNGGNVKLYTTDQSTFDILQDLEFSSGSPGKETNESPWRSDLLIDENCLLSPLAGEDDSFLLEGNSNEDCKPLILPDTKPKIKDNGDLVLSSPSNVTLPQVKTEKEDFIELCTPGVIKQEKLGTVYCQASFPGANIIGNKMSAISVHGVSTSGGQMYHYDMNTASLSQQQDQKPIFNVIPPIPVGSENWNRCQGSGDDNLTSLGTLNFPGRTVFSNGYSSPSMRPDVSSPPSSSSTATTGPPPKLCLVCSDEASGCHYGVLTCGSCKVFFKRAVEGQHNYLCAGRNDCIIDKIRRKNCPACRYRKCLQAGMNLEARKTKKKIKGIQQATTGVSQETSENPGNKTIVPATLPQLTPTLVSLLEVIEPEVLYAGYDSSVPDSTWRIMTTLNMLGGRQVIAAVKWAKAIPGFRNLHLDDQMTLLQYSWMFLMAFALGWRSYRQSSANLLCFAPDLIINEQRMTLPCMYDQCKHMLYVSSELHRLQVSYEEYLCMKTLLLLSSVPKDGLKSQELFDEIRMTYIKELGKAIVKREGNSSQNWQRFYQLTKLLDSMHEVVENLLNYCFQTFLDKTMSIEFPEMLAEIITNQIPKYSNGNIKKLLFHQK
# Procedure, shortened: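 HeLa GR-bla reporter line; cells pre-incubated 4 h, compound in DMSO 18 h at 37 C; LiveBLAzer B/G FRET substrate 2 h RT; fluorescence intensity read-out.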
# [17] = molecular target: Glucocorticoid receptor (Homo sapiens) (UniProt P04150); assay: qHTS assay to identify small molecule antagonists of the glucocorticoid receptor (GR) signaling pathway (AID 720692; active = well fitted inhibition curve with a large enough effect in the signal ratio in the repeat runs, not every such curve was filed as active; the % refers to the signal ratio; note: potency is the fitted concentration of half-maximal effect)
# Procedure, shortened: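 Read-out: beta-lactamase FRET substrate fluorescence, 2 h at room temperature, in HeLa cells stably carrying a GRE-driven bla reporter. Compounds were co-incubated with 5 nM dexamethasone agonist (final) for 18 h at 37 C.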
# [18] = qHTS assay to test for compound auto fluorescence at 535 nm (green) in HepG2 cells (AID 720675); note: potency is the fitted concentration of half-maximal effect
# [19] = qHTS assay to test for compound auto fluorescence at 460 nm (blue) in HepG2 cells (AID 720687)
# Procedure, shortened: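 Blue-channel autofluorescence (Ex/Em 405/460 nm, triamterene-equivalent) was measured after 1 hr compound exposure at 37 C, 5% CO2. Cells were HepG2, plated overnight at 37 C in MEM plus 10% FBS.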
# [20] = qHTS assay for small molecule disruptors of the mitochondrial membrane potential (AID 720635); note: potency is the fitted concentration of half-maximal effect
# Procedure, shortened: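 Mitochondrial membrane potential tracked with Mito-MPS dye, red aggregates (ex 540/em 590 nm) against green monomers (ex 490/em 535 nm). Compound treatment 1 hr at 37C, dye 30 min in HepG2.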
# Tags give direction and shape of the fitted curve or compound fluorescence and quenching.
Compound,Potency [1],Potency [2],Potency [3],Potency [4],Potency [5],Potency [6],outcome [7],Potency [8],outcome [9],outcome [10],outcome [11],Potency [12],Potency [13],outcome [14],Potency [15],Potency [16],Potency [17],Potency [18],outcome [19],Potency [20]
CCOC(=O)Cc1cccc2ccccc12,inactive,inactive,inactive,inactive,inactive,inactive,inactive,inactive,inactive,inactive,inactive,inactive,inactive,inactive,inactive,inactive,inactive,–,–,–
Nc1ccccc1S(=O)(=O)c1ccccc1,inactive,inactive,inactive,inactive,inactive,inactive,–,inactive,inactive,inactive,inactive,inactive,inactive,–,inactive,inactive,inactive,inactive,inactive,–
CC(=O)[O][Al][O]C(C)=O,inactive,inactive,inactive,inactive,inactive,inactive,inactive,inactive,inactive,inactive,–,inactive,inactive,inactive,inactive,–,–,inactive,inactive,–
c1ccc(-c2ccccn2)nc1,inactive,inactive,inactive,–,inactive,inactive,inactive,inactive,inactive,inactive,–,–,inactive,inactive,–,inactive,–,inactive,inactive,inactive
Nc1cccc(S(=O)(=O)c2cccc(N)c2)c1,inactive,inactive,inactive,inactive,inactive,inactive,inactive,inactive,inactive,inactive,inactive,–,inactive,inactive,–,inactive,inactive,inactive,inactive,–
O=S(=O)(Oc1ccc(Cl)cc1)c1ccccc1,inactive,inactive,inactive,inactive,–,inactive,inactive,inactive,inactive,inactive,inactive,inactive,–,–,–,inactive,inactive,inactive,inactive,19.3 µM (active)
CN(C)C(=O)NC1(c2ccccc2)CCN(CC[C@@]2(c3ccc(F)c(F)c3)CN(C(=O)c3ccccc3)CCO2)CC1,inactive,inactive,inactive,inactive,inactive,inactive,inactive,inactive,inactive,inactive,–,inactive,inactive,inactive,inactive,inactive,inactive,inactive,–,–
Nc1cc(C(=O)O)c(O)c(S(=O)(=O)O)c1,inactive,inactive,inactive,–,inactive,inactive,inactive,inactive,inactive,inactive,–,inactive,inactive,inactive,inactive,inactive,inactive,inactive,–,inactive
CCCCc1ncc(/C=C(\Cc2cccs2)C(=O)O)n1Cc1ccc(C(=O)O)cc1,inactive,inactive,inactive,inactive,–,inactive,inactive,inactive,inactive,inactive,inactive,inactive,inactive,inactive,inactive,inactive,inactive,–,inactive,–
CC1=CCCC(C)(C)C12CCC(C)O2 (stereo not given),inactive,inactive,inactive,inactive,inactive,inactive,–,inactive,inactive,inactive,–,inactive,–,inactive,inactive,–,–,inactive,inactive,–
CCOC(=O)c1cccnc1,inactive,inactive,inactive,–,inactive,inactive,inactive,inactive,inactive,inactive,inactive,–,inactive,inactive,inactive,inactive,inactive,inactive,inactive,inactive
C=C(C)C(=O)OCCOCC,inactive,inactive,inactive,inactive,inactive,inactive,–,inactive,inactive,inactive,inactive,inactive,inactive,inactive,inactive,inactive,–,inactive,inactive,–
C[C@H](CCC(=O)O)[C@H]1CC[C@H]2[C@@H]3CC[C@@H]4C[C@H](O)CC[C@]4(C)[C@H]3C[C@H](O)[C@]12C,inactive,inactive,inactive,inactive,inactive,inactive,inactive,inactive,inactive,inactive,–,inactive,inactive,–,inactive,inactive,49.1 µM (active),–,inactive,–
COS(=O)(=O)C(F)(F)F,inactive,inactive,inactive,inactive,inactive,inactive,inactive,inactive,inactive,inactive,inactive,inactive,inactive,inactive,inactive,inactive,inactive,–,inactive,–
CCCCC1=NC2(CCCC2)C(=O)N1Cc1ccc(-c2ccccc2-c2nn[nH]n2)cc1,inactive,inactive,inactive,inactive,inactive,–,inactive,inactive,inactive,inactive,inactive,–,inactive,inactive,inactive,–,–,inactive,inactive,–
OCc1cc(C(O)CNCCCCCCOCCCCc2ccccc2)ccc1O (stereo not given),inactive,inactive,inactive and 26.6 µM (active),inactive,inactive,inactive,inactive,inactive,inactive,inactive,–,inactive,inactive,inactive,inactive,–,inactive,inactive,inactive,–

Compound,Potency [1],Potency [2],Potency [3],Potency [4],Potency [5],Potency [6],outcome [7],Potency [8],outcome [9],outcome [10],outcome [11],Potency [12],Potency [13],outcome [14],Potency [15],Potency [16],Potency [17],Potency [18],outcome [19],Potency [20]
COC(=O)C1=C(C)NC(COC(N)=O)=C(C(=O)OC(C)C)C1c1cccc(Cl)c1Cl (stereo not given),16.8 µM (active),inactive,inactive,inactive,–,inactive,–,inactive,inactive,–,–,inactive,inactive,–,inactive,–,–,inactive,–,26.6 µM (active)
Cc1ccccc1S(=O)(=O)O,inactive,inactive,inactive,–,inactive,inactive,inactive,inactive,inactive,inactive,–,inactive,inactive,inactive,inactive,–,–,inactive,inactive,inactive
C#CCN(C)CCCOc1ccc(Cl)cc1Cl,inactive,inactive,inactive,inactive,inactive,inactive,inactive,inactive,inactive,inactive,inactive,–,inactive,inactive,–,inactive,inactive,inactive,inactive,–
CCN(CC)c1ccc2c(-c3ccccc3C(=O)O)c3ccc(=[N+](CC)CC)cc-3oc2c1,inactive,inactive,inactive,21.7 µM (active),inactive,1 µM (active),inactive,1.12 µM [fluorescent] (active),–,inactive,–,2 µM [fluorescent] (active),1.12 µM [fluorescent] (active),inactive,31.6 µM [fluorescent] (active),–,–,31.6 µM (active),inactive,–
ClCCOCCOCCCl,inactive,inactive,inactive,–,–,–,–,inactive,inactive,inactive,inactive,inactive,inactive,–,inactive,–,–,–,inactive,–
Cc1oc2c(NC(=O)c3c(Cl)cccc3Cl)cccc2c1C(C)(C)O,inactive,inactive,inactive,–,–,–,inactive,inactive,inactive,inactive,inactive,inactive,inactive,inactive,inactive,–,–,inactive,inactive,–
C[C@@H]1C[C@H]2O[C@@]3(O[C@@H]2C(C)(C)O)[C@H](O)[C@@]2(C)[C@@H]4CC[C@H]5C(C)(C)[C@@H](O[C@@H]6OC[C@@H](O)[C@H](O)[C@H]6O)CC[C@@]56C[C@@]46CC[C@]2(C)[C@@H]13,inactive,–,inactive,inactive,inactive,inactive,inactive,inactive,inactive,inactive,inactive,–,inactive,inactive,inactive,inactive,–,inactive,–,5.38 µM (active)
CC(=O)[O][Al],inactive,–,inactive,inactive,inactive,inactive,inactive,inactive,inactive,inactive,inactive,inactive,inactive,inactive,inactive,–,–,inactive,inactive,–
O=C(OCCc1ccccc1)c1ccccc1,inactive,–,inactive,inactive,inactive,inactive,–,inactive,inactive,inactive,inactive,inactive,–,inactive,inactive,inactive,–,inactive,inactive,inactive
CCCCCCCCO[C@@H]1O[C@H](CO)[C@@H](O)[C@H](O)[C@H]1O,inactive,–,inactive,inactive,inactive,inactive,inactive,inactive,inactive,inactive,inactive,inactive,inactive,inactive,inactive,–,inactive,inactive,–,–
Cc1ncc(CO)c(C=O)c1O,inactive,–,inactive,inactive,inactive,inactive,inactive,inactive,inactive,inactive,inactive,inactive,inactive,inactive,inactive,inactive,inactive,inactive,inactive,inactive
CCCCc1nc2cccnc2n1Cc1ccc(-c2ccccc2-c2nnn[nH]2)cc1,inactive,inactive,inactive,–,–,inactive,inactive,inactive,inactive,inactive,–,–,inactive,inactive,inactive,–,–,–,inactive,–
O=[N+]([O-])c1ccc(NCCO)c(OCCO)c1,inactive,–,inactive,61.2 µM (active),inactive,inactive,inactive,inactive,inactive,inactive,inactive,–,–,inactive,–,inactive,inactive,inactive,inactive,inactive
c1ccc(CNCCNCc2ccccc2)cc1,inactive,–,inactive,inactive,inactive,inactive,inactive,inactive,inactive,inactive,inactive,inactive,inactive,–,inactive,inactive,inactive,inactive,inactive,–
CC1=CC=C(C(C)C)CC1,inactive,inactive,inactive,–,–,inactive,inactive,inactive,inactive,inactive,–,inactive,inactive,–,inactive,–,–,inactive,inactive,–
CC(=O)OC[C@H]1O[C@@H](n2ncc(=O)[nH]c2=O)[C@H](OC(C)=O)[C@@H]1OC(C)=O,1.88 µM (active),inactive,–,–,inactive,–,inactive,inactive,inactive,inactive,inactive,inactive,inactive,inactive,inactive,–,–,inactive,inactive,inactive
